Reference: ChEMBL document CHEMBL1961873, “Compounds: GSK PKIS; Assays: Nanosyn kinase panel” (2012)

Experiments:
[1] = target: Mitogen-activated protein kinase 3 (Homo sapiens) (UniProt P27361); conditions: at 1 µM;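 also: values are mean percent inhibition of MAPK3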
[2] = target: SRSF protein kinase 3 (Homo sapiens) (UniProt Q9UPE1); conditions: at 0.1 µM
[3] = target: SRSF protein kinase 3 (Homo sapiens) (UniProt Q9UPE1); conditions: at 1 µM
[4] = target: Mitogen-activated protein kinase 14 (Homo sapiens) (UniProt Q16539); conditions: at 0.1 µM
[5] = target: Mitogen-activated protein kinase 14 (Homo sapiens) (UniProt Q16539); conditions: at 1 µM
[6] = target: Mitogen-activated protein kinase 11 (Homo sapiens) (UniProt Q15759); conditions: at 0.1 µM
[7] = target: Mitogen-activated protein kinase 11 (Homo sapiens) (UniProt Q15759); conditions: at 1 µM
[8] = target: T1, Mitogen-activated protein kinase 13 (Homo sapiens) (UniProt O15264); conditions: at 0.1 µM
T1 sequence (whole entry): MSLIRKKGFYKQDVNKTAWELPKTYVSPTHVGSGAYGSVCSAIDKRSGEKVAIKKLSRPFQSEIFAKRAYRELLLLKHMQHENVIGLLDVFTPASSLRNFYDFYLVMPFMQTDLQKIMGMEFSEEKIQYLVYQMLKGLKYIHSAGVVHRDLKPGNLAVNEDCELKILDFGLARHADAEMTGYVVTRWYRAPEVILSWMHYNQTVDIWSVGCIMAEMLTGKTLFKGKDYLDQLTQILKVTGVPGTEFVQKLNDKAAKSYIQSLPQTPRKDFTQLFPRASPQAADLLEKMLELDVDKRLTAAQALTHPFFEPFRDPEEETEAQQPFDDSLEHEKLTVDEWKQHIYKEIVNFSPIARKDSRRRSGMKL

[9] = target: T1, Mitogen-activated protein kinase 13 (Homo sapiens); conditions: at 1 µM
[10] = target: T2, Mitogen-activated protein kinase 12 (Homo sapiens) (UniProt P53778); conditions: at 0.1 µM
T2 sequence (whole entry): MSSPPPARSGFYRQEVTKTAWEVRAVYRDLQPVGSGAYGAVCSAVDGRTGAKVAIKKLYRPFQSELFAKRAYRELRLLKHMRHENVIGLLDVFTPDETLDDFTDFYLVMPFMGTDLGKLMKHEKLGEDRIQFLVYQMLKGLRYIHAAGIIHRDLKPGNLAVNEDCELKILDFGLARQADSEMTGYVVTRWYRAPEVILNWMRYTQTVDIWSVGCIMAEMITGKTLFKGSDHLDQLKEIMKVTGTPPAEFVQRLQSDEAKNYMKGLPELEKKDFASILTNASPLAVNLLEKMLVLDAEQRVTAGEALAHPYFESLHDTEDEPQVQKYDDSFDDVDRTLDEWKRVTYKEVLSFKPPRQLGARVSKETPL

[11] = target: T2, Mitogen-activated protein kinase 12 (Homo sapiens); conditions: at 1 µM
[12] = target: SRSF protein kinase 1 (Homo sapiens) (UniProt Q96SB4); conditions: at 0.1 µM
[13] = target: SRSF protein kinase 1 (Homo sapiens) (UniProt Q96SB4); conditions: at 1 µM
[14] = target: Phosphatidylinositol 4,5-bisphosphate 3-kinase catalytic subunit alpha isoform (Homo sapiens) (UniProt P42336); conditions: at 0.1 µM
[15] = target: Phosphatidylinositol 4,5-bisphosphate 3-kinase catalytic subunit alpha isoform (Homo sapiens) (UniProt P42336); conditions: at 1 µM
[16] = target: T3, Phosphatidylinositol 4,5-bisphosphate 3-kinase catalytic subunit delta isoform (Homo sapiens) (UniProt O00329); conditions: at 0.1 µM
T3 sequence (whole entry): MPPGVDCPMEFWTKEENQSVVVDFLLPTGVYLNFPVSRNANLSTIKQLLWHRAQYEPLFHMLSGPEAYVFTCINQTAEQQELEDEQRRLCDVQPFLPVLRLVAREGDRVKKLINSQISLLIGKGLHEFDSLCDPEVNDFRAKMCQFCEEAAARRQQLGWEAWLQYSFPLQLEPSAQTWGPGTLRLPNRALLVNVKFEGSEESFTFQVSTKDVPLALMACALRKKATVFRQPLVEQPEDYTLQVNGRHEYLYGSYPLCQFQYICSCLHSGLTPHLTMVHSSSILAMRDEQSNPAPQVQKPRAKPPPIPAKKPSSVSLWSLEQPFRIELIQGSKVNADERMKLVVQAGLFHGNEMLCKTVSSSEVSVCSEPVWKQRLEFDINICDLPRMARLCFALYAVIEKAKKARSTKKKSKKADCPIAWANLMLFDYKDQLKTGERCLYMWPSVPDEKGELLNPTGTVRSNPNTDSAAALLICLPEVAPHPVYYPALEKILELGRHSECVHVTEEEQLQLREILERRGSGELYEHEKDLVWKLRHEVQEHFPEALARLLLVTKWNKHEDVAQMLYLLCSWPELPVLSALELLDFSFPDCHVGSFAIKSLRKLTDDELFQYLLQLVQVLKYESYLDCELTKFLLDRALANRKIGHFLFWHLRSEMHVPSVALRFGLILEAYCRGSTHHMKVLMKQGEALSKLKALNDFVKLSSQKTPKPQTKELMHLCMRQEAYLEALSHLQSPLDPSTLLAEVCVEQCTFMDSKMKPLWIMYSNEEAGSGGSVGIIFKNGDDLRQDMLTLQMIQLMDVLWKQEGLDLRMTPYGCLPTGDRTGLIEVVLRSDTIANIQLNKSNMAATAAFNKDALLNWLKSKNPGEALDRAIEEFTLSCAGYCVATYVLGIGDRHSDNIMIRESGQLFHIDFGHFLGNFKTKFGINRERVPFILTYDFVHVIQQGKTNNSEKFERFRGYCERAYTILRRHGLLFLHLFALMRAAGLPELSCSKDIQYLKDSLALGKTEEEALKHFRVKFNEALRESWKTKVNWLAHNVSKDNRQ

[17] = target: T3, Phosphatidylinositol 4,5-bisphosphate 3-kinase catalytic subunit delta isoform (Homo sapiens); conditions: at 1 µM
[18] = target: Phosphatidylinositol 4-kinase beta (Homo sapiens) (UniProt Q9UBF8); conditions: at 0.1 µM
[19] = target: Phosphatidylinositol 4-kinase beta (Homo sapiens) (UniProt Q9UBF8); conditions: at 1 µM
[20] = target: Sphingosine kinase 1 (Homo sapiens) (UniProt Q9NYA1); conditions: at 0.1 µM;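 also: mean percent inhibition of SPHK1 activity, measured within the GSK PKIS screening panel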
Sequence of Sphingosine kinase 1 (Homo sapiens) (Q9NYA1 whole entry): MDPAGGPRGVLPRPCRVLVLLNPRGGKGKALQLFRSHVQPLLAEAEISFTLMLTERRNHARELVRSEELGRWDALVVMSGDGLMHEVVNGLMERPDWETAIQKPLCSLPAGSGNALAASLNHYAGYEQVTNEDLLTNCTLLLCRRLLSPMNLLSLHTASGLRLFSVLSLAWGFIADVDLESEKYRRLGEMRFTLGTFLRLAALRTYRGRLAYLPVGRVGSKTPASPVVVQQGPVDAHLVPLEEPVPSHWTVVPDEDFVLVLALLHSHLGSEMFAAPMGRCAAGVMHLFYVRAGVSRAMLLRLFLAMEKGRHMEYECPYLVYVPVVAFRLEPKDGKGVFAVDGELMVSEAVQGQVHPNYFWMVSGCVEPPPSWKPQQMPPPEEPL

Sequence of Phosphatidylinositol 4-kinase beta (Homo sapiens) (Q9UBF8 2-816 limits assumed): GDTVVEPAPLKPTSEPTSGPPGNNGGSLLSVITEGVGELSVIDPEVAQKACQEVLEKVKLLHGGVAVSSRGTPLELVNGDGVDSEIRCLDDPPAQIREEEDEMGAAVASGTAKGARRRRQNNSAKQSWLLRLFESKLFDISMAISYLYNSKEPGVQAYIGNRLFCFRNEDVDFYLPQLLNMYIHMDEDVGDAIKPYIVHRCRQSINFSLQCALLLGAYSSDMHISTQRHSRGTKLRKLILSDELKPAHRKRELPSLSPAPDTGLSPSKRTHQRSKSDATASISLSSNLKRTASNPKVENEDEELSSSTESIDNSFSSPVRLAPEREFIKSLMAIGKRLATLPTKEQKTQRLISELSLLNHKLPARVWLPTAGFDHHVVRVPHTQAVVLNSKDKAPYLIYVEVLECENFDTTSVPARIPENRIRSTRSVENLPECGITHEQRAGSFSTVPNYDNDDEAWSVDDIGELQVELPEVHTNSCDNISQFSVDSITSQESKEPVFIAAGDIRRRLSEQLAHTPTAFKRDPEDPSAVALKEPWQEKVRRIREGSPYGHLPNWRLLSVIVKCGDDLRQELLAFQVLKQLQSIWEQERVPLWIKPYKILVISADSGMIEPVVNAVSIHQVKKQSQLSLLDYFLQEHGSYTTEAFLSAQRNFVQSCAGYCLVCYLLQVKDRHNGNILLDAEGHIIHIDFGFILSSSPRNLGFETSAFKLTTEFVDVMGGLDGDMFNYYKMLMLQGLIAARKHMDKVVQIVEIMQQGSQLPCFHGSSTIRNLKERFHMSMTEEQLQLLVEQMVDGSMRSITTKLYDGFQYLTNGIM
Sequence of Phosphatidylinositol 4,5-bisphosphate 3-kinase catalytic subunit alpha isoform (Homo sapiens) (P42336 whole entry, canonical isoform): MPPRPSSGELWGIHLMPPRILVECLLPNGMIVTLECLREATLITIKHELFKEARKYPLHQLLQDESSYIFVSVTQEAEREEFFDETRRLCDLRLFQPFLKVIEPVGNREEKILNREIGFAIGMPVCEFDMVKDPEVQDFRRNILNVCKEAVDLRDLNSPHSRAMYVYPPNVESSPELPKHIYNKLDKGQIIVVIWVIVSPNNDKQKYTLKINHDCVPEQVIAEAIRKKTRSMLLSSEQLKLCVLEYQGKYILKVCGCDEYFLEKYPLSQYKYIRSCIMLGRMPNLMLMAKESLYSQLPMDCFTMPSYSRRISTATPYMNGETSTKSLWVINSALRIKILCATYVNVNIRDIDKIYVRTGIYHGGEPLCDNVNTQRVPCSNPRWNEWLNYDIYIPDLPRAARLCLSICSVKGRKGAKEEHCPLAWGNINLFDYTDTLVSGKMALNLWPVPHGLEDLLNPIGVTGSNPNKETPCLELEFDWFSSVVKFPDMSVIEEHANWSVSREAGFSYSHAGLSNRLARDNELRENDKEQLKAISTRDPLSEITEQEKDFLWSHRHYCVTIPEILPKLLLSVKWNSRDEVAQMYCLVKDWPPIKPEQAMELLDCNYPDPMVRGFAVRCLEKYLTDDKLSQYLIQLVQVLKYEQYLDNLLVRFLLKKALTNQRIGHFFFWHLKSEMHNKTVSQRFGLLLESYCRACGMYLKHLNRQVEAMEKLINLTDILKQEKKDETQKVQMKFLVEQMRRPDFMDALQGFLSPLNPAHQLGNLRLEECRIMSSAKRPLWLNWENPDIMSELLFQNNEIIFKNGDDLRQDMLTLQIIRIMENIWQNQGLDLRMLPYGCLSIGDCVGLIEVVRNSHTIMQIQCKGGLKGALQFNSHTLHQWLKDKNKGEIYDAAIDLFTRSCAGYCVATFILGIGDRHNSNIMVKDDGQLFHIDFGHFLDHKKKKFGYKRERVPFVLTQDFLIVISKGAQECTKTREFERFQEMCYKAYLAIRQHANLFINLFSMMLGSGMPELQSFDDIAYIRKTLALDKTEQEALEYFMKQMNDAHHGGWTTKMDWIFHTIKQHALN
Sequence of Mitogen-activated protein kinase 3 (Homo sapiens) (P27361 whole entry): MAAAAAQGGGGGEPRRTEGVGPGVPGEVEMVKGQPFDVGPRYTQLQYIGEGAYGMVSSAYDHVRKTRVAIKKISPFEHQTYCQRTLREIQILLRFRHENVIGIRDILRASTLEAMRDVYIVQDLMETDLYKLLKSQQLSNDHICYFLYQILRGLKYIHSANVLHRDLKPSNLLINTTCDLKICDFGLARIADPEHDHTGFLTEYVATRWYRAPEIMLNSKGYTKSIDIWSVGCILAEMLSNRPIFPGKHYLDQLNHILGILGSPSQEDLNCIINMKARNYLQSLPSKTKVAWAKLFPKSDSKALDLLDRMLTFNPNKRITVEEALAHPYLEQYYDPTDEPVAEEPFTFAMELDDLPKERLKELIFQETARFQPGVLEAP
Sequence of SRSF protein kinase 3 (Homo sapiens) (Q9UPE1 whole entry): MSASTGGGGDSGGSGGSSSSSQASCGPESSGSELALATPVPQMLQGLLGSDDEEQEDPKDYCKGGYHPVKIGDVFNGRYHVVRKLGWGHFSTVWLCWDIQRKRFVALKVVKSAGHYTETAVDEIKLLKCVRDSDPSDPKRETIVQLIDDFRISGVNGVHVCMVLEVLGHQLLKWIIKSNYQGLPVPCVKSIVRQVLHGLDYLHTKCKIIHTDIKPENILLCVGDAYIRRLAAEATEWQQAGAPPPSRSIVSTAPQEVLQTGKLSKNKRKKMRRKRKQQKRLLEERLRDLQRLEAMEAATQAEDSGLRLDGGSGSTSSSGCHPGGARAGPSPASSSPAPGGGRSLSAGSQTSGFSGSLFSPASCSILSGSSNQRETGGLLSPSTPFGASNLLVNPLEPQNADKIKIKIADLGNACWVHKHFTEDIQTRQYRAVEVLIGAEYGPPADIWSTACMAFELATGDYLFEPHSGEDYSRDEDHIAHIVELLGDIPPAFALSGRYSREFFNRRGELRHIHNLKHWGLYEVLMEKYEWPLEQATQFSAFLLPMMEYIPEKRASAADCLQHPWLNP
Sequence of SRSF protein kinase 1 (Homo sapiens) (Q96SB4 whole entry, canonical isoform): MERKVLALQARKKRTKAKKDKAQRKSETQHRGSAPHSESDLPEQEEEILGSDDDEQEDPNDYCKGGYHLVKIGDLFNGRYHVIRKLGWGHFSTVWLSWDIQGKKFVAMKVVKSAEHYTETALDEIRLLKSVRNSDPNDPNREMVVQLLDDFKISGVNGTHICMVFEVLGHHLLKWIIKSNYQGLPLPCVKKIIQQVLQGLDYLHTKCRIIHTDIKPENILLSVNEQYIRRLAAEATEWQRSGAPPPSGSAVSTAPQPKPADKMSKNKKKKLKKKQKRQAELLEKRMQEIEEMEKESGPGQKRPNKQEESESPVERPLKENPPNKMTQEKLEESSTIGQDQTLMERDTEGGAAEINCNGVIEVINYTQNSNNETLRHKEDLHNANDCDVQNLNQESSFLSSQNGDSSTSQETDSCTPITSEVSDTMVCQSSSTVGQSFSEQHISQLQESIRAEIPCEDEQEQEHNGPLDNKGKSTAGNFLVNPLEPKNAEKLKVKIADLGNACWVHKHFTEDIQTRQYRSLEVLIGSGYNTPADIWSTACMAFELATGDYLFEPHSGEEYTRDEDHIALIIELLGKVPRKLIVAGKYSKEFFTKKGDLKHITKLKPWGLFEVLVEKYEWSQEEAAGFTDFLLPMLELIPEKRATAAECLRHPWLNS
Sequence of Mitogen-activated protein kinase 11 (Homo sapiens) (Q15759 whole entry): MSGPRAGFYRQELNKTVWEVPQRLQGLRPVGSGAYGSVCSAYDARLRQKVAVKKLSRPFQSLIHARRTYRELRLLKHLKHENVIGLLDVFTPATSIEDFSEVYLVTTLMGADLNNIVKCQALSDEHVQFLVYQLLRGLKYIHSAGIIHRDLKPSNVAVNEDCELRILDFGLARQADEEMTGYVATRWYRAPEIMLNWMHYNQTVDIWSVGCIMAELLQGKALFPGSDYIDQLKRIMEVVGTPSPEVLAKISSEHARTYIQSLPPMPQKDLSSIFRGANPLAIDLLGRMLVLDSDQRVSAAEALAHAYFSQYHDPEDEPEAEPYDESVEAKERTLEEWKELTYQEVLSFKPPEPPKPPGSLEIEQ
Sequence of Mitogen-activated protein kinase 14 (Homo sapiens) (Q16539 whole entry): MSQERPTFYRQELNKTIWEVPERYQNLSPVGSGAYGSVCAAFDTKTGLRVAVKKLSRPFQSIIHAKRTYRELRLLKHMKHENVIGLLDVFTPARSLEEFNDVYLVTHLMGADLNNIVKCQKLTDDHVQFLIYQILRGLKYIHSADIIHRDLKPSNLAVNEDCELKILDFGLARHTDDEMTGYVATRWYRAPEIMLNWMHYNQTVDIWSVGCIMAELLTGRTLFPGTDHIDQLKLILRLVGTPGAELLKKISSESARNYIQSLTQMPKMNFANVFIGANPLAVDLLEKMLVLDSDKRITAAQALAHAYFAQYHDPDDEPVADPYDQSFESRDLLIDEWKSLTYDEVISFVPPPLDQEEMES

SMILES	inhibition [1] [%]	inhibition [2] [%]	inhibition [3] [%]	inhibition [4] [%]	inhibition [5] [%]	inhibition [6] [%]	inhibition [7] [%]	inhibition [8] [%]	inhibition [9] [%]	inhibition [10] [%]	inhibition [11] [%]	inhibition [12] [%]	inhibition [13] [%]	inhibition [14] [%]	inhibition [15] [%]	inhibition [16] [%]	inhibition [17] [%]	inhibition [18] [%]	inhibition [19] [%]	inhibition [20] [%]
CNC(=O)c1cc(-c2ccc(F)cc2)cc(-c2ccc(S(=O)(=O)N3CCCC3)cc2)c1N	1.92	-1.6	-0.52	4.95	4.5	1.39	3.19	3.39	2.91	2.77	2.47	-2.58	-1.56	2.34	1.39	0.79	1.11	-2.09	1.93	-0.85
CC(=O)NCc1cccc(C#Cc2cncnc2Nc2ccc(OCc3cccc(F)c3)c(Cl)c2)c1	2.72	-1.32	-1.8	1.05	-0.7	1.26	-0.84	-3.33	0.78	0.11	1.37	-0.72	-2.28	-1.17	0.49	-1.34	-0.33	-4.32	-2.4	2.94
N#Cc1c(NC(=O)CN2CCOCC2)sc2c1CCCC2	6.78	-1.65	2.65	5.67	9.2	1.86	7.38	6	5.61	3.4	3.63	-1.48	3.81	3.43	3.19	0.47	0.45	0.92	-0.98	0.08
CN(C)CCOc1ccc(-c2nc(-c3ccncc3)c(-c3ccc4c(c3)CC/C4=N\O)[nH]2)cc1	3.36	1.13	1.14	3.87	15.9	2.37	6.69	0.98	4.84	1.54	1.28	-0.47	-0.41	3.08	3.29	1.62	4.12	-1.17	-2.78	11.7
Cc1ccc(O)cc1Nc1ccnc2cc(-c3ccccn3)ccc12	4.04	1.4	0.54	13.9	58.8	4.81	9.25	5.51	2.99	1.52	3	-1.63	-2.47	2.72	7.92	2.39	15.8	-2.37	-0.81	0
CN1CCC(n2cnc(-c3ccc(F)cc3)c2-c2ccnc(Nc3ccccc3)n2)CC1	6.33	0.1	-0.07	84.1	90.8	50.7	81.4	3.08	22.5	3.56	9.03	-1.25	-1.27	1.36	1.8	-0.07	4.79	-0.93	1.36	1.77
CC1=C(C(=O)Nc2cc(Cl)c3[nH]ncc3c2)C(c2ccc(C(F)(F)F)cc2)CC(=O)N1 (stereo not given)	21.8	-1.32	-2.71	-3.41	6.81	1.37	2.31	0.32	4.12	2.56	2.49	-1.04	-1.39	2.86	6.37	1.38	4.61	3.72	1.77	6.22
CCN(CC)S(=O)(=O)c1ccc(OC)c(Nc2ncc(-c3ccccc3)o2)c1	4.26	0.09	0.88	1.78	1.27	3.74	4.45	-0.22	-0.16	-2.06	0.41	1.34	2.14	-0.56	-2.02	-0.81	-1.28	1.63	0.66	0.47
Clc1ccc(-c2nn3ncccc3c2-c2ccnc(Nc3ccccc3)n2)cc1	0.24	-0.67	-1.16	46.5	82.8	13.1	58.8	0.09	1.39	2.11	1.71	-1.15	-1.1	2.48	5.33	4.92	7.17	-0.39	0.11	0.81
Fc1ccc(-c2nn3ncccc3c2-c2ccnc(Nc3ccc4c(c3)OCCO4)n2)cc1	11.3	-0.97	-1.91	72	92.8	48.6	78.7	3.53	6.19	2.92	4.06	-3.43	-6.44	3.44	6.99	3.64	9.87	-5.48	-0.74	1.29
CC(C)COC(=O)c1ccc2c(c1)/C(=C/Nc1ccc(S(N)(=O)=O)cc1)C(=O)N2	13.5	-1.27	-1.97	-0.94	-2.21	-0.49	7.86	-1	1.38	0.22	-0.52	-0.82	-1.99	3.8	-1.43	0.18	2.64	4.22	-2.78	2.57
CCn1c(-c2nonc2N)nc2c(C#CC(C)(C)O)ncc(OC3CCNCC3)c21	4.59	2.87	-1.64	8.8	11.3	1.59	7.19	1.55	2.9	2.41	3.11	-3.24	-2.54	2.27	1.82	-0.02	0.63	4.47	0.66	-1.2
O=C(O[C@H]1CN[C@H](C#Cc2cc3ncnc(Nc4ccc(Cc5ccccc5)cc4)c3s2)C1)N1CCOCC1	2.11	-2.44	-1.14	4.54	2.37	0.92	4.95	2.02	0.36	1.75	1.72	-2.56	-2.4	3.61	11.2	1.42	8.98	0.59	-0.78	0.79
